Experimental data taken from PubChem BioAssay (NCI).
This is part of a sample that, as a whole, favours compounds with a hit. Of some 79,000 tested, about 15% had one in any assay. Calls of active or inactive are those of the source. Rule as the data show it: active = growth inhibition above about 70%; inactive = the rest. Where a SMILES comes first, the peptide text is derived from it. [ ]: non-standard residue; d: D form. The star is where a group is joined. ξ: configuration not given here. Cbz = O=C(OCc1ccccc1)*; ξT = CC(O)C(N)C(=O)O

What was measured:
[1] = NCI Yeast Anticancer Drug Screen. Data for the rad50 strain (AID 155);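 also: 0% = growth of vehicle-only cultures of the same strain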; conditions: S. cerevisiae rad50 strain growth inhibition; at 50.0 µM; stronger effect = higher value
Method in brief: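 Readout: growth inhibition relative to vehicle-treated cultures. Compound exposure was carried out in a genetically defined yeast strain deficient in DNA damage repair.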

[2] = NCI Yeast Anticancer Drug Screen. Data for the mec2-1 strain (AID 157); conditions: S. cerevisiae mec2-1 strain, at 50.0 µM, stronger effect = higher value
Method in brief: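 Compounds were applied to mec2-1 yeast cells. Their growth was then compared with that of vehicle-treated cultures to give growth inhibition.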

[3] = NCI Yeast Anticancer Drug Screen. Data for the sgs1 mgt1 strain (AID 161);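 also: 0% = growth of cultures given vehicle only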; conditions: S. cerevisiae sgs1 mgt1 strain, at 50.0 µM, stronger effect = higher value
Method in brief: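 Percent growth inhibition was derived by comparing compound-exposed mutant yeast with vehicle-exposed cultures. The strain carries alterations in DNA damage repair.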

[4] = NCI Yeast Anticancer Drug Screen. Data for the cln2 rad14 strain (AID 165);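 also: 0% = growth equal to vehicle treated cultures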; conditions: S. cerevisiae cln2 rad14 strain, at 50.0 µM, stronger effect = higher value
Method in brief: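 Strain: cln2 rad14 yeast, altered in cell cycle control and DNA damage repair. Read-out: growth inhibition vs vehicle.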

[5] = NCI Yeast Anticancer Drug Screen. Data for the bub3 strain (AID 167); conditions: S. cerevisiae bub3 mutant strain, at 50.0 µM, stronger effect = higher value
Method in brief: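 Readout: yeast growth inhibition, expressed relative to vehicle-only wells. The test organism is a mutant strain from a panel with lesions in DNA repair or checkpoint genes.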

[6] = NCI Yeast Anticancer Drug Screen. Data for the mlh1 rad18 strain (AID 175); conditions: S. cerevisiae mlh1 rad18 strain growth inhibition; at 50.0 µM; stronger effect = higher value
Method in brief: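 A repair-deficient yeast strain is exposed to test compound, and growth is scored relative to vehicle-treated controls.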

Measured: growth inhibition

CC(C)=NNC(=O)Nc1cccc(C)c1C
inactive: [1] 9.35% | [2] 15.2% | [3] -7.2% | [4] -47.3% | [5] -9.85% | [6] -6.7%

C=CCNC(=O)c1ccc[n+](CC(=O)Nc2ccccc2)c1
inactive: [1] 1% | [2] -9.75% | [3] -1.1% | [4] 9.8% | [5] 2.3% | [6] -7.6%

COc1ccc2nccc(SCC(=O)O)c2c1
inactive: [1] -5.25% | [2] 8.25% | [3] -29.6% | [4] 18.9% | [5] 37% | [6] 1.85%

Nc1nc(N)nc(CCC(Br)(Br)Br)n1
inactive: [1] 26.6% | [2] 4.75% | [3] 30.8% | [4] 19.9% | [5] 21.9% | [6] 11.1%

Cc1cccc2c1CCC21OC(=O)c2c1ccc1ccccc21 (stereo unspecified)
inactive: [1] 10.9% | [2] 2.7% | [3] 6.3% | [4] 17.1% | [5] 15.2% | [6] 15.1%

COc1ccc(OC)c(-c2nc3ccccc3c(=O)[nH]2)c1
inactive: [1] 9.1% | [2] 10.8% | [3] 3.35% | [4] 14.2% | [5] 22.8% | [6] 0%

CC(=O)OC1CCCN(C)C1 (stereo unspecified)
inactive: [1] -3.2% | [2] 5.5% | [3] 4.6% | [4] -7.9% | [5] 8.75% | [6] -7.8%

Clc1c2ncccc2cc2n[nH]nc12
inactive: [1] 14.9% | [2] 21.2% | [3] 24% | [4] 6.55% | [5] 5.8% | [6] 17.1%

O=C1c2cn[nH]c2N=C(Nc2ccccc2)C1N=Cc1ccc([N+](=O)[O-])cc1 (stereo unspecified)
inactive: [1] -32.6% | [2] -45.2% | [3] -13.8% | [4] 12.5% | [5] -24.3% | [6] -17.9%

Cc1ccc(CNC2=C(Cl)C(=O)c3ccccc3C2=O)cc1C
active: [1] 96.9% | [2] 98.2% | [3] 97.2% | [4] 97.2% | [5] 98% | [6] 97.2%

CNc1c(F)cc(N=Nc2ccccc2)cc1F
inactive: [1] 14.7% | [2] -8.2% | [3] 30% | [4] -20.7% | [5] -4% | [6] 10.1%

O=C1c2ccccc2-c2ccc(N3C(=O)c4c(Br)c(Br)c(Br)c(Br)c4C3=O)cc21
inactive: [1] 10.6% | [2] -2.2% | [3] 12.9% | [4] -36.8% | [5] -4.6% | [6] -17.5%

Cc1nc(C#N)c(=N)n(CCCO)c1-c1ccccc1
inactive: [1] 7.2% | [2] -8.45% | [3] 10.3% | [4] -28.5% | [5] 16.4% | [6] 5.15%

CCC1=C[C@H]2CN(CCc3c([nH]c4ccccc34)[C@@](C(=O)OC)(c3cc4c(cc3OC)N(C)[C@H]3C(C(=O)OC)=C[C@]5(CC)C=CCN6CC[C@]43[C@@H]65)C2)C1
inactive: [1] -14.7% | [2] -14.4% | [3] -4.75% | [4] -13.5% | [5] -0.8% | [6] -18.9%

Cc1ccc(S(=O)(=O)OC2C3OC(C)(C)OC3OC2C2CSC(=S)S2)cc1 (stereo unspecified)
inactive: [1] 0.3% | [2] -6.6% | [3] 10.1% | [4] -12.8% | [5] -25.3% | [6] 4%

N/C=N/O
inactive: [1] 19.9% | [2] 4.35% | [3] 16.6% | [4] 18.2% | [5] 18.8% | [6] 22.7%

O=c1cc(O)cc(CO)o1
inactive: [1] -7.65% | [2] 5.7% | [3] -9.8% | [4] 1.2% | [5] -21.2% | [6] -2.05%

CC(O)C(NC(=O)CNC(=O)CNC(=O)OCc1ccccc1)C(=O)O (stereo not drawn) (Cbz-Gly-Gly-[ξT]-OH)
inactive: [1] 7.2% | [2] -3.25% | [3] -2.45% | [4] 16.4% | [5] 6.65% | [6] 3.05%

C(=N/OC(c1ccccc1)(c1ccccc1)c1ccccc1)/c1ccccc1
inactive: [1] 13.7% | [2] 24.2% | [3] 6.2% | [4] 7.8% | [5] 15.8% | [6] 6.45%

O=S(=O)(/C=C/c1ccc(F)cc1)Cc1ccccc1
inactive: [1] -3.2% | [2] -15.6% | [3] 0.65% | [4] 12.9% | [5] -4% | [6] 11.7%

CCN(CC)C(=O)C(C)=O
inactive: [1] 8.55% | [2] 1.6% | [3] -12.4% | [4] 12.9% | [5] 1.2% | [6] 12.9%

CC(C)C/C(=N\NC(N)=O)C1=CCCCC1
inactive: [1] 10.8% | [2] 4.2% | [3] -1.15% | [4] -40.5% | [5] -0.1% | [6] 11.7%

CCCc1cc(-c2ccc(-c3cc(CCC)c(C=O)[nH]3)s2)[nH]c1C=O
inactive: [1] -19% | [2] -19.6% | [3] -31% | [4] -4.9% | [5] -20.1% | [6] -46.9%

CC(C)(C)CC(C)(C)[N+](=O)[O-]
inactive: [1] -1.15% | [2] -14.6% | [3] 2.75% | [4] 6.85% | [5] -3.25% | [6] 18.4%

Cc1c([N+](=O)[O-])cc2c(c1[N+](=O)[O-])C(C(C)C)CCC2(C)C (stereo unspecified)
inactive: [1] -1.5% | [2] -25.2% | [3] 9.65% | [4] 29.2% | [5] -40.4% | [6] -5%

CCOC(=O)C1=CCOc2cc(N(C)C)ccc21
inactive: [1] -9.25% | [2] 9.15% | [3] -1.25% | [4] 32.4% | [5] 8.75% | [6] -6.9%

CS(=O)CC1OC2OC3C(CO)OC(OC4C(CO)OC(OC5C(CO)OC(OC6C(CO)OC(OC7C(CO)OC(OC8C(CO)OC(OC1C(O)C2O)C(O)C8O)C(O)C7O)C(O)C6O)C(O)C5O)C(O)C4O)C(O)C3O (stereo unspecified)
inactive: [1] -1.9% | [2] -17.4% | [3] -8.55% | [4] -21.4% | [5] -8% | [6] 10.2%

Cn1c(=O)c2c(nc(OCC[N+](C)(C)C)n2C)n(C)c1=O
inactive: [1] 5% | [2] 11.8% | [3] -0.25% | [4] 33.4% | [5] 1.85% | [6] 2.45%

C/C=C/c1nc2ccccc2[nH]1
inactive: [1] -11.2% | [2] -2.45% | [3] -3% | [4] -2.45% | [5] -6.45% | [6] -0.95%

Cc1cc(C)c(CC#N)s1
inactive: [1] -25.2% | [2] -12.1% | [3] -1.65% | [4] -52.6% | [5] -15.4% | [6] -22.3%

CC(=O)c1ccc(N2C(=O)C3c4[nH]c5ccccc5c4C4CCC(C(C)(C)C)CC4C3C2=O)cc1 (stereo unspecified)
inactive: [1] 42.8% | [2] -2.7% | [3] 0.5% | [4] 63% | [5] 16% | [6] 18.4%

O=NN(CCCl)C(=O)NCc1ccc[n+]([O-])c1
inactive: [1] 19.7% | [2] 8.6% | [3] -2% | [4] 4.25% | [5] 2.2% | [6] 8.2%

O=C(Nc1cc(-c2ccccc2)nn1-c1ccccc1)c1ccc(Cl)cc1
inactive: [1] -16.4% | [2] -19.9% | [3] -17.8% | [4] 15.2% | [5] -29.1% | [6] -9.65%

CCC1C2C=CC(CC2)N1S(=O)(=O)c1ccc(C)cc1 (stereo unspecified)
inactive: [1] -0.7% | [2] -9.1% | [3] 10.8% | [4] 30% | [5] 13.2% | [6] -6.05%

Nc1ncnc2c1ncn2-c1ccccc1Cl
inactive: [1] 4.6% | [2] 8.35% | [3] -4.95% | [4] -1.4% | [5] 0.75% | [6] 3.1%

Oc1ccc([C@H]2Oc3c(c(O)cc4c3C3c5c(O)cc(O)cc5OC(c5ccc(O)cc5)(O4)[C@H]3O)CC2O)cc1 (stereo partly specified)
inactive: [1] 1.85% | [2] -4.6% | [3] -20.9% | [4] -4.65% | [5] -7% | [6] -5.75%
